Measured values taken from PubChem BioAssay (NCI).
About 79,000 compounds went through this panel and 15% of them were active in at least one assay; those are over-represented in the sample as a whole. Activity calls are given as the source filed them. No stated cut-off is given here; in the data, active means growth inhibition above about 70%; inactive means the rest.

How the values were obtained:
[1] = NCI Yeast Anticancer Drug Screen. Data for the rad52 strain (AID 147);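 further: 0% = growth of vehicle-treated control cultures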; conditions: S. cerevisiae rad52 mutant growth inhibition, active compounds read high
Procedure, shortened: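 Yeast strain carrying a DNA damage repair alteration was exposed to test compounds. Growth inhibition was measured relative to vehicle-treated controls.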

[2] = NCI Yeast Anticancer Drug Screen. Data for the rad50EPP+ strain (AID 151);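 further: 0% = growth of vehicle-treated control cultures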; conditions: S. cerevisiae rad50 mutant strain, active compounds read high
Procedure, shortened: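 Yeast strain carrying rad50 alteration (rad50EPP+) exposed to compounds; growth inhibition measured relative to vehicle-treated controls.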

[3] = NCI Yeast Anticancer Drug Screen. Data for the mgt1 strain (AID 153); conditions: S. cerevisiae mgt1 mutant growth inhibition, active compounds read high
Procedure, shortened: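 Yeast mgt1 strain (DNA repair/cell-cycle alteration panel) exposed to compounds; growth inhibition measured relative to vehicle-treated controls.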

[4] = NCI Yeast Anticancer Drug Screen. Data for the rad50 strain (AID 155);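 further: 0% = growth of vehicle-only cultures of the same strain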; conditions: S. cerevisiae rad50 strain growth inhibition, active compounds read high
Procedure, shortened: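 Yeast carrying a defined DNA repair defect were exposed to test compounds, and growth was compared with vehicle-treated controls to give percent inhibition.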

[5] = NCI Yeast Anticancer Drug Screen. Data for the mec2-1 strain (AID 157); conditions: S. cerevisiae mec2-1 strain, active compounds read high
Procedure, shortened: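 mec2-1 yeast strain, carrying an alteration in DNA damage repair or cell cycle control, was exposed to compounds; growth inhibition was measured relative to vehicle-treated controls.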

[6] = NCI Yeast Anticancer Drug Screen. Data for the rad14 strain (AID 159);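 further: 0% = growth of vehicle-treated control cultures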; conditions: S. cerevisiae rad14 strain growth inhibition, active compounds read high
Procedure, shortened: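 Yeast cells carrying a defined DNA-repair defect were exposed to compounds, and growth inhibition was calculated relative to vehicle-treated control cultures.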

[7] = NCI Yeast Anticancer Drug Screen. Data for the sgs1 mgt1 strain (AID 161);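 further: 0% = growth of cultures given vehicle only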; conditions: S. cerevisiae sgs1 mgt1 strain, active compounds read high
Procedure, shortened: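 This yeast growth screen uses a strain with defined DNA-repair lesions; compound-treated growth is compared with vehicle-treated growth.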

[8] = NCI Yeast Anticancer Drug Screen. Data for the CLN2oe strain (AID 163);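 further: 0% = growth of vehicle-only control cultures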; conditions: S. cerevisiae CLN2oe strain, active compounds read high
Procedure, shortened: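 Yeast cells carrying a defined cell-cycle control alteration were exposed to test compounds. Growth inhibition was scored against vehicle-treated control cultures.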

[9] = NCI Yeast Anticancer Drug Screen. Data for the cln2 rad14 strain (AID 165);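 further: 0% = growth equal to vehicle treated cultures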; conditions: S. cerevisiae cln2 rad14 strain, active compounds read high
Procedure, shortened: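 Yeast carrying cln2 and rad14 alterations (cell cycle control and DNA damage repair) were exposed to compounds. Growth inhibition was measured against vehicle-treated controls.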

[10] = NCI Yeast Anticancer Drug Screen. Data for the bub3 strain (AID 167); conditions: S. cerevisiae bub3 mutant strain, active compounds read high
Procedure, shortened: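 Compounds were applied to a genetically altered yeast strain carrying a cell-cycle control defect. Growth inhibition was scored against vehicle-treated controls.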

[11] = NCI Yeast Anticancer Drug Screen. Data for the wt2 strain (AID 169);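 further: 0% = growth of vehicle-treated yeast cultures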; conditions: S. cerevisiae wt2 strain growth inhibition, active compounds read high
Procedure, shortened: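 Yeast cells were exposed to test compounds, and growth inhibition was measured relative to vehicle-treated controls.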

[12] = NCI Yeast Anticancer Drug Screen. Data for the sgs1 strain (AID 173);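 further: 0% = growth of vehicle-only control cultures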; conditions: S. cerevisiae sgs1 mutant, active compounds read high
Procedure, shortened: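 Yeast mutant strains carrying defined defects in DNA damage repair or cell cycle control were exposed to test compounds. Growth inhibition was scored against vehicle-treated controls.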

[13] = NCI Yeast Anticancer Drug Screen. Data for the mlh1 rad18 strain (AID 175); conditions: S. cerevisiae mlh1 rad18 strain growth inhibition, active compounds read high
Procedure, shortened: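 Growth inhibition of the yeast strain was measured after compound exposure and expressed relative to vehicle-treated controls. The strain carries defined defects in DNA damage repair.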

[14] = NCI Yeast Anticancer Drug Screen. Data for the rad18 strain (AID 177); conditions: S. cerevisiae rad18 mutant growth inhibition, active compounds read high
Procedure, shortened: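 Yeast carrying a defined DNA damage repair alteration were exposed to compounds. Growth inhibition was expressed relative to vehicle-treated controls.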

[15] = at 5.0 µM (retest, dose inferred, filed as 0.5)
[16] = at 50.0 µM (retest, dose inferred, filed as 5.0)

Measured: growth inhibition

C[C@H](CCC1=NC(C)(C)CO1)C1CCC2[C@@H]3C(O)C[C@@H]4CC(O)CC[C@]4(C)C3CC[C@@]21C (stereo partly drawn)
inactive: [1]; at 1.2 µM -3% | [1]; at 3.7 µM -5% | [1]; at 11.0 µM -9% | [2]; at 1.2 µM -4% | [2]; at 3.7 µM -3% | [2]; at 11.0 µM -3% | [2]; at 33.0 µM -4% | [2]; at 100.0 µM 25% | [3]; at 1.2 µM -7% | [3]; at 3.7 µM -8% | [3]; at 11.0 µM -9% | [4]; at 1.2 µM -3% | [4]; at 3.7 µM -4% | [4]; [15] 1% | [4]; at 11.0 µM -8% | [5]; at 1.2 µM -5% | [5]; at 3.7 µM -3% | [5]; [15] -2% | [5]; at 11.0 µM -6% | [6]; at 1.2 µM -4% | [6]; at 3.7 µM -4% | [6]; at 11.0 µM 1% | [7]; [15] 3% | [8]; at 1.2 µM -6% | [8]; at 3.7 µM -12% | [8]; at 11.0 µM -11% | [8]; at 33.0 µM 62% | [9]; [15] 1% | [10]; at 1.2 µM -3% | [10]; at 3.7 µM -2% | [10]; [15] 0% | [10]; at 11.0 µM -10% | [11]; at 1.2 µM -4% | [11]; at 3.7 µM -7% | [11]; at 11.0 µM -12% | [12]; at 1.2 µM -3% | [12]; at 3.7 µM -4% | [12]; at 11.0 µM -6% | [13]; [15] -7% | [14]; at 1.2 µM -5% | [14]; at 3.7 µM -6% | [14]; at 11.0 µM -6%
active: [1]; at 33.0 µM 70% | [1]; at 100.0 µM 99% | [3]; at 33.0 µM 71% | [3]; at 100.0 µM 100% | [4]; at 33.0 µM 76% | [4]; [16] 95% | [4]; at 50.0 µM 99.4% | [4]; at 100.0 µM 99% | [5]; at 33.0 µM 84% | [5]; [16] 98% | [5]; at 50.0 µM 99.8% | [5]; at 100.0 µM 100% | [6]; at 33.0 µM 99% | [6]; at 100.0 µM 100% | [7]; [16] 98% | [7]; at 50.0 µM 99.7% | [8]; at 100.0 µM 99% | [9]; [16] 96% | [9]; at 50.0 µM 97.9% | [10]; at 33.0 µM 79% | [10]; [16] 98% | [10]; at 50.0 µM 98.5% | [10]; at 100.0 µM 99% | [11]; at 33.0 µM 95% | [11]; at 100.0 µM 100% | [12]; at 33.0 µM 90% | [12]; at 100.0 µM 100% | [13]; [16] 98% | [13]; at 50.0 µM 99.4% | [14]; at 33.0 µM 96% | [14]; at 100.0 µM 99%
